What all share (experiment): NCI-60 one-dose screen, 48 h (100 = growth as untreated, 0 = no growth, -100 = all killed)
Details in all cases: 10 µM

For test [1], the system named is SR leukemia.
Test [2] concerns RPMI-8226 leukemia.
Test [3] deals with OVCAR-8 ovarian.
Test [4] deals with OVCAR-5 ovarian.
The test system of test [5] is OVCAR-4 ovarian.
Test [6] concerns SK-OV-3 ovarian.
The subject of test [7] is IGROV1 ovarian.
Test [8] relates to OVCAR-3 ovarian.
The subject of test [9] is HS 578T breast.
The subject of test [10] is NCI/ADR-RES ovarian.
Test [11] relates to T-47D breast.
Test [12] deals with BT-549 breast.
The test system of test [13] is MDA-MB-435 melanoma.
The subject of test [14] is SW-620 colon.
Test [15] deals with MCF7 breast.
For test [16], the system named is HCT-116 colon.
Test [17] has as its system HCC-2998 colon.
Test [18] has as its system KM12 colon.

Molecules are shown by their SMILES. About 83,000 compounds went through this panel and 20% of them were active in at least one assay; those are over-represented in the sample as a whole.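 Method: cells in 96-well plates; compound added at one concentration; 48 h incubation; percent growth measured; values under 10 scored active.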 Unmarked numbers belong to inactive results. The source made the active and inactive calls.

`CCOC(=O)c1cc(-c2ccccc2)nc(N)n1`: the growth in [1] was 106%; in [2], 99.6%; in test [3] it was 103%; in test [4] it was 98.2%; in test [5] it was 107%; in test [6], 103%. Also, the growth in [7] is 103%; in test [8], 109%; in test [9] it was 92.5%; in [10], 100%; in test [11] it was 114%; in [12] it was 103%. The growth in test [13] is 102%; in [14], 103%; in test [15], 87.6%; in test [16] it was 104%; in test [17] it was 109%; in [18] it was 110%.

Regarding `Cc1nc2sccn2c1-c1csc(Nc2cccc(Cl)c2C)n1`, the growth is 17.7% in [1]; 45% in test [2]; 65.6% in test [3]; 77.9% in test [4]; 45.7% in [5]; 79.1% in test [6]. Also, the growth was 62% in test [7]; 64.3% in [8]; 53.1% in test [9]; 41.6% in [10]; 36.2% in test [11]; 43.9% in test [12]. The growth in [13] is 7.55% (active); in test [14], 49.1%; in test [15], 38.1%; in test [16], 46.1%; in [17], 69%; in test [18] it was 50.8%.

With `COc1cc(/C=C/C(=O)c2cc(-c3ccc(C(F)(F)F)cc3)ccc2O)cc(OC)c1OC`, the growth in test [1] is 23.4%; in [2], -9.06% (active); in [3], 64.1%; in [4], 99.6%; in [5], 64.6%; in [6], 81.5%. Moreover, the growth in test [7] is 75.3%; in [8], 74.1%; in test [9] it was 59.4%; in test [10], 65.9%; in [11], 35.7%; in test [12], 73.2%. The growth in test [13] was 48.4%; in [14], 54.9%; in test [15], 43.8%; in [16], 46.6%; in test [17], 94.6%; in [18] it was 69.2%.

In the case of `COc1ccc(-c2nc3sc(-c4ccccc4)c(-c4ccccc4)n3c2/C=C/c2ccc(F)cc2)cc1`, the growth is 90.5% in [1]; 95.5% in [2]; 85% in test [3]; 88.2% in test [4]; 83.2% in test [5]; 91.1% in test [6]. Moreover, the growth in test [7] was 115%; in test [8] it was 94.1%; in [9], 95.8%; in [10], 103%; in test [11], 77.6%; in test [12], 112%. The growth in test [13] is 97.1%; in [14], 95.5%; in [15] it was 73.8%; in test [16], 77.3%; in test [17] it was 92.8%; in test [18], 90.7%.

For `COc1ccc2c(=O)cc(C(Cl)(Cl)Cl)oc2c1`, the growth in test [1] is -25.6% (active); in test [2], -27.2% (active); in test [3], -1.14% (active); in [4] it was 16.6%; in test [5] it was -12.9% (active); in test [6], 9.34% (active). The growth was -7.04% (active) in [7]; -19.7% (active) in [8]; -13.9% (active) in [9]; 10.3% in [10]; 4.96% (active) in test [11]; -11.9% (active) in [12]. The growth was -81% (active) in test [13]; -2.53% (active) in test [14]; -9.4% (active) in test [15]; 4.23% (active) in test [16]; -30% (active) in test [17].

Turning to `COc1ccc(C2C=C(c3ccc(OC)c(OC)c3)N=C3SC=CN32)c(Br)c1` (stereo not given), the growth in test [1] was -14.8% (active); in test [2], -12.4% (active); in [3], 66.2%; in test [4], 102%; in [5], 62.5%; in [6] it was 101%. The growth in [7] was 69.8%; in test [8] it was 56.9%; in [9] it was 90.4%; in [10] it was 78.2%; in test [11], 54.7%; in [12], 62.5%. Moreover, the growth in test [13] is 5.29% (active); in test [14], 13.4%; in test [15] it was 12.7%; in test [16] it was -78.2% (active); in [17] it was 95%; in [18] it was 31.5%.

As to `O=c1cc(CSc2nnc(-c3ccccc3)n2-c2ccc(F)cc2)c2ccc3ccccc3c2o1`, the growth is 88.5% in test [1]; 101% in [2]; 93% in [3]; 94% in test [4]; 99.2% in test [5]; 99.7% in test [6]. For the same compound, the growth was 92.2% in [7]; 97.5% in [8]; 103% in [9]; 84.3% in test [10]; 76.7% in test [11]; 102% in [12]. The growth in test [13] is 112%; in test [14], 104%; in [15], 99.5%; in test [16] it was 86.5%; in test [17] it was 86.9%; in [18] it was 95.8%.

For `Cc1ccc(C)c(S(=O)(=O)NC2c3ccccc3Oc3ccccc32)c1`, the growth was 63% in [1]; 98.2% in test [2]; 90.6% in test [3]; 103% in [4]; 92.6% in [5]; 102% in test [6]. The growth in test [7] is 96%; in test [8] it was 95.9%; in test [9], 107%; in test [10] it was 88.5%; in test [11], 72.1%; in [12] it was 102%. Moreover, the growth is 107% in test [13]; 88.8% in test [14]; 90.8% in test [15]; 91.8% in test [16]; 104% in test [17]; 102% in test [18].

For the compound `COc1ccc(-c2nc(-c3nc4ccc(C)cc4[nH]3)c3ccccn23)cc1`, the growth was 33.2% in test [1]; -6.44% (active) in test [2]; 6.19% (active) in test [3]; 88.5% in test [4]; 44.1% in test [5]; 85.9% in test [6]. The growth in [7] is 36.5%; in test [8], 72.6%; in [9], 74.7%; in test [10], 22.6%; in [11] it was 19.3%; in test [12], 68.1%. The growth was 62.9% in test [13]; 61.2% in test [14]; 35% in [15]; 41.1% in test [16]; 36.4% in test [17].
